# “And” between values parts separate entries of the source, which are not always exact repeats. Equal entries are not always repeated. Results filed as inconclusive are left out. A call without a number means that no potency is given here. More than one record can exist for a structure, and the calls need not agree. The source made the active and inactive calls. Unless noted, calls follow the shape of the dose curve; as a rule, active = well fitted curve in the direction sought with a large enough effect; inconclusive = small, poorly fitted or top-dose-only effect, or another doubt; inactive = no such curve, though single readings can be large; an effect the other way counts as inactive or inconclusive.
# Experiments:
# [1] = biological target: Cytochrome P450 1A2 (Homo sapiens) (UniProt P05177); experiment: p450-cyp1a2 (AID 410; calls by dose curve; also: potency is read from the fitted curve at half-maximal effect)
# Sequence of Cytochrome P450 1A2 (Homo sapiens) (P05177 whole entry, looked up): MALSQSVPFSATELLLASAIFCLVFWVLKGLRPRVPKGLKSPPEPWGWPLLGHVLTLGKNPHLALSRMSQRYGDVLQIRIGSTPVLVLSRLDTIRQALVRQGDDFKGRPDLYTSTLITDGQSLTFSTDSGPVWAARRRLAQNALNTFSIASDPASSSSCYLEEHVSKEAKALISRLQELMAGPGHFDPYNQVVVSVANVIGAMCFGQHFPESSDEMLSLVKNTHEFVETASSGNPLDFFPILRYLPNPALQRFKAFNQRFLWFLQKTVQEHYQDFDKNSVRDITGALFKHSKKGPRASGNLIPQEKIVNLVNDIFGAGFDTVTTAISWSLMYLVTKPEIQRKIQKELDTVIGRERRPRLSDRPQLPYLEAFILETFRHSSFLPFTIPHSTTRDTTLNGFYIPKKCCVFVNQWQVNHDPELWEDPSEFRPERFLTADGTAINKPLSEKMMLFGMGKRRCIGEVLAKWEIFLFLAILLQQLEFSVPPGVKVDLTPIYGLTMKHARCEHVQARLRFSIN
# Method in brief: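 Human CYP1A2 (20nM) demethylated Luciferin-ME at its Km (100uM) in 100mM KPO4. After 10 min compound preincubation, NADPH regeneration ran the reaction 60 min at room temperature. Luciferin was read by luminescence, normalized to 57 uM furafylline.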
# [2] = NFAT Signaling Pathway (AID 444; active = well fitted curve in either direction with a large enough effect, not every such curve was filed as active;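 also: carbachol stimulus at about its EC50 of 1 µM final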); details: Jurkat NFAT-bla M1, carbachol, beta-lactamase ratio, 5 h; at 17.2 µM (top of the series) unless noted
# Method in brief: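 Jurkat cells with NFAT-driven β-lactamase reporter and co-expressed M1 receptor, stimulated with carbachol (final 1 uM, ~EC50), compound titration, 5 h at 37 °C. CCF4 loaded 1 h at RT; 460/530 nm ratio gave %activity and AC50.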
# [3] = biological target: Glucocorticoid receptor (Homo sapiens) (UniProt P04150); experiment: GR-GFP Redistribution (AID 450;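 active = compounds whose dose series gives a full or clear partial fitted curve of increased nuclear translocation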; also: potency is read from the fitted curve at half-maximal effect)
# Sequence of Glucocorticoid receptor (Homo sapiens) (P04150 whole entry, looked up, the tested form may be a part): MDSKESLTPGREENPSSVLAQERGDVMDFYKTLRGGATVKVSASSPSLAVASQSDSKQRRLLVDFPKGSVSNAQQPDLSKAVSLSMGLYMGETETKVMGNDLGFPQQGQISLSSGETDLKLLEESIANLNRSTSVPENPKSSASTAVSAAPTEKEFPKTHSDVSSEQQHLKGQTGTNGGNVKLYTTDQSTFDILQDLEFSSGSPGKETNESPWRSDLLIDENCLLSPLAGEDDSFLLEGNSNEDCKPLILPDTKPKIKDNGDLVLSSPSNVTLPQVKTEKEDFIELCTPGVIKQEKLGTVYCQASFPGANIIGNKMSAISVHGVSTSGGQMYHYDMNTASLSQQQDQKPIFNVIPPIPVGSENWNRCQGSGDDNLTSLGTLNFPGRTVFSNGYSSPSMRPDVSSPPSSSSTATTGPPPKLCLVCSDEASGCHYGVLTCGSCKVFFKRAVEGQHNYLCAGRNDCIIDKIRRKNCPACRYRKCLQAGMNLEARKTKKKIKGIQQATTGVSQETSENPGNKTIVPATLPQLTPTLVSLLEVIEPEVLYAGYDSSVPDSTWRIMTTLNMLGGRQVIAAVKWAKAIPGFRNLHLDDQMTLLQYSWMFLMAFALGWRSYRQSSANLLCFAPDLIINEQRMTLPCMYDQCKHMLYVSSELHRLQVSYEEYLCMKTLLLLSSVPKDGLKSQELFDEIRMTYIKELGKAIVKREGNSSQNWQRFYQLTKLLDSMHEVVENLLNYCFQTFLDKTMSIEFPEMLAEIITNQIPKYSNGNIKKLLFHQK
# [4] = biological target: Glucocorticoid receptor (Homo sapiens) (UniProt P04150); experiment: GR-EFC Redistribution (AID 451; calls by dose curve; also: potency is read from the fitted curve at half-maximal effect); details: CHO-K1 GR-EFC translocation, beta-gal luminescence, 2 h
# Method in brief: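 CHO-K1 cells expressing nuclear EA and GR-ED fragments of b-gal; compounds titrated up to 46 uM final, 2 h at 37 C. GR nuclear translocation read as complemented b-gal luminescence after 1 h RT detection.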
# [5] = biological target: Mitogen-activated protein kinase 10 (Mus musculus) (UniProt Q61831); experiment: JNK3 AlphaScreen Assay (AID 530; active = well fitted curve in either direction with a large enough effect, not every such curve was filed as active;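 also: kinase came from lysate of stimulated human HepG2 cells; signal reports phosphorylation of biotinylated GST-cJun 1-79 at Ser73 with 10 µM ATP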)
# Method in brief: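 qHTS format: compounds tested as titrations against IL-1beta/TNF-alpha-activated HepG2 lysate JNK3 with biotin-GST-cJun substrate and 10 uM ATP at room temperature. Loss of anti-phospho-cJun AlphaScreen signal indicates inhibition.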
# [6] = biological target: 3',5'-cyclic-AMP phosphodiesterase 4B (Homo sapiens) (UniProt Q07343); experiment: qHTS Assay for Inhibitors of PDE-IV (AID 607; active = well fitted activation curve with a large enough effect in the main read-out, with a control signal flat, not every such curve was filed as active)
# Sequence of 3',5'-cyclic-AMP phosphodiesterase 4B (Homo sapiens) (Q07343 whole entry, looked up): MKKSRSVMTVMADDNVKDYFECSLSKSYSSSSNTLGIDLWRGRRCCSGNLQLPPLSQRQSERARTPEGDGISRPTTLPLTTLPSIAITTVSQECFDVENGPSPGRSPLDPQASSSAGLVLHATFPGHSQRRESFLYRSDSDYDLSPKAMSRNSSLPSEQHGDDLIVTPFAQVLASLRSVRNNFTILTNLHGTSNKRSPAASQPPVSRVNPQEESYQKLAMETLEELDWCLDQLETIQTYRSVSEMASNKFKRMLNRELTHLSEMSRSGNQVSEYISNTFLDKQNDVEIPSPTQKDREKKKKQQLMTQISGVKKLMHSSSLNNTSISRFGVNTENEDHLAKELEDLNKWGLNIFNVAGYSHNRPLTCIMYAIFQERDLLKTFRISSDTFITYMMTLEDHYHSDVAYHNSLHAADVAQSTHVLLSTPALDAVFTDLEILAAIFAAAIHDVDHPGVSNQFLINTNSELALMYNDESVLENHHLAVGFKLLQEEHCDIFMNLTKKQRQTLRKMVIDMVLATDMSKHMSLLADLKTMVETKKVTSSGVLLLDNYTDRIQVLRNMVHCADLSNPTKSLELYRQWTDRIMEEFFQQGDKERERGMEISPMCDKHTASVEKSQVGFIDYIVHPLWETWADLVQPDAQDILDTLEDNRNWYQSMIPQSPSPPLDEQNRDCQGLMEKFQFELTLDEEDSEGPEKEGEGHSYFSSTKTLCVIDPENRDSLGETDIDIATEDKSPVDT
# Method in brief: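 Live HEK293 cells with a modified cyclic nucleotide-gated (CNG) channel report intracellular cAMP via membrane-potential dye fluorescence (ex 535/em 590 nm). Endogenous PDE-IV was targeted. Compounds were tested at up to 22.9 uM final; RO 20-1724 100 uM served as control.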
# [7] = biological target: Guanine nucleotide-binding protein G(i) subunit alpha-1 (Homo sapiens) (UniProt P63096); experiment: qHTS Assay for Inhibitors of RGS12 GoLoco Motif Activity (Green Fluorophore) (AID 879);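 also: negative values mean loss of peptide binding seen as reduced polarization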
# Sequence of Guanine nucleotide-binding protein G(i) subunit alpha-1 (Homo sapiens) (P63096 whole entry, looked up): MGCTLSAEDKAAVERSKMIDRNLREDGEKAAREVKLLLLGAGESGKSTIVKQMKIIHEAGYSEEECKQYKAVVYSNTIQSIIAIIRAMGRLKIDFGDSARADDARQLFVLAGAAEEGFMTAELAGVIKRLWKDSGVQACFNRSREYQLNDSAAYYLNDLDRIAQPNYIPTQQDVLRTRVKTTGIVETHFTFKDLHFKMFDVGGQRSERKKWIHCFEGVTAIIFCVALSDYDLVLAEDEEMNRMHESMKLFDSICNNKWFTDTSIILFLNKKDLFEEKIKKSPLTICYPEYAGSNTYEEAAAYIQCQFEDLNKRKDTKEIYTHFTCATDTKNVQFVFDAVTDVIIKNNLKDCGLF
# Method in brief: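 Fluorescence polarization assay: 50 nM Gαi1 with 10 nM FITC-labeled RGS12 GoLoco peptide in 10 mM Tris pH 7.5, 150 mM NaCl, 0.1 mM GDP, 0.05% NP40, 10 min at room temperature with compound.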
# [8] = biological target: Cytochrome P450 3A4 (Homo sapiens) (UniProt P08684); experiment: qHTS Assay for Activators of Cytochrome P450 3A4 (AID 885); also: nearly all actives have a fitted effect of over 65% in size
# Sequence of Cytochrome P450 3A4 (Homo sapiens) (P08684 whole entry, looked up): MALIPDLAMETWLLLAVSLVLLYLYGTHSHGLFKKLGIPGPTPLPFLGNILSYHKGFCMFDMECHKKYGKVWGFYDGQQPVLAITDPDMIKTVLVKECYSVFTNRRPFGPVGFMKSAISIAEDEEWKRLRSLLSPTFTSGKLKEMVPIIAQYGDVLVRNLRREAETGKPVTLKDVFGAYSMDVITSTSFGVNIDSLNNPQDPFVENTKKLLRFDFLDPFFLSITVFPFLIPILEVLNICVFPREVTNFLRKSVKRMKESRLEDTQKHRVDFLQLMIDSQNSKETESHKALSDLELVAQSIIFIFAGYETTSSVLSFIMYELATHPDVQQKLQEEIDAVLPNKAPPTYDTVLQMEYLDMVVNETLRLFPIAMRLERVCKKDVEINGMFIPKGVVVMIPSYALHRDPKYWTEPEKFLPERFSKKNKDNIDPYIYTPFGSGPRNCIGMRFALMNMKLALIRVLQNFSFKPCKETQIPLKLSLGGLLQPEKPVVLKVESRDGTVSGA
# Method in brief: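 Quantitative HTS format: compounds preincubated with 20nM human CYP3A4 and Luciferin-PPXE substrate at KM, reaction started by NADPH regeneration, stopped after 60 min, luciferase luminescence read 20 min later.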
# [9] = biological target: Cytochrome P450 2D6 (Homo sapiens) (UniProt P10635); experiment: qHTS Assay for Inhibitors and Substrates of Cytochrome P450 2D6 (AID 891);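 also: luciferin methyl ether substrate demethylated by CYP2D6 with NADPH regeneration; nearly all actives have a fitted effect of over 60% in size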
# Method in brief: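 Human CYP2D6 (5 nM) with 30 uM Luciferin-ME EGE (at Km) in 100 mM KPO4, compound preincubated 10 min, then NADPH regeneration system for 60 min at room temperature. Luciferin read by luminescence; normalized to 1.43 uM quinidine.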
# [10] = qHTS Assay for Identification of Small Molecule Antagonists for Thrombopoietin (TPO) Signaling Pathway (AID 918); details: TPO-dependent cell signaling reporter, antagonist mode; also: potency is read from the fitted curve at half-maximal effect; nearly all actives have a fitted effect of over 60% in size
# Method in brief: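 Murine Ba/F3 cells stably expressing human TPO receptor and a Glycoprotein IIb promoter–luciferase reporter were IL-3-starved overnight, treated with compounds plus TPO (26 pM final, its EC50) for 24 hrs at 37 C, then read by luminescence.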
# [11] = biological target: Pyruvate kinase (Leishmania mexicana) (UniProt Q27686); experiment: qHTS Validation Assay for Inhibitors of Leishmania Mexicana Pyruvate Kinase (AID 945)
# Method in brief: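 Luminescent ATP detection (PKLight) after a 1 h room-temperature reaction of 0.2 nM LmPYK E451W mutant with 0.5 mM PEP and 0.1 mM ADP at pH 7.2. Activity is normalized to DMSO-only control wells.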
# [12] = biological target: Pyruvate kinase PKM (Homo sapiens) (UniProt P14618); experiment: qHTS Assay for Activators of Human Muscle Pyruvate Kinase (AID 954; active = well fitted curve in the direction sought with a large enough effect, not every such curve was filed as active)
# Method in brief: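 Enzyme was run at intermediate activity so both inhibitors and activators could be detected. ATP formed from ADP and PEP by 0.1 nM human PKM2 during a 1 h room-temperature incubation was quantified by coupled luciferase luminescence.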
# [13] = biological target: Alpha-galactosidase A (Homo sapiens) (UniProt P06280); experiment: Counterscreen for Glucocerebrosidase Inhibitors: qHTS Assay for Human alpha-Galactosidase at pH 4.5 (AID 992)
# Sequence of Alpha-galactosidase A (Homo sapiens) (P06280 whole entry, looked up): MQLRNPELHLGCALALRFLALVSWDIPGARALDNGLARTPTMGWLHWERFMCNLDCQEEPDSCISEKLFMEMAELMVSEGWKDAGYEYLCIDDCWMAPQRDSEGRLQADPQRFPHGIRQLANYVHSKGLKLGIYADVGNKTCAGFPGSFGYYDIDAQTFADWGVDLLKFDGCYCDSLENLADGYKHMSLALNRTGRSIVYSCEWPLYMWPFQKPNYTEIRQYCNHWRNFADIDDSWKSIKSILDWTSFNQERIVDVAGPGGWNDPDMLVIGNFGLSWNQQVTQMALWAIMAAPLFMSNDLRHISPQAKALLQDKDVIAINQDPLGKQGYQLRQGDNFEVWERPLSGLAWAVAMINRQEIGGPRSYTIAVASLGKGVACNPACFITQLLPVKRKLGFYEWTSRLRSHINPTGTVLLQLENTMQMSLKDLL
# Method in brief: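 Read-out is 4-methylumbelliferone fluorescence (365 nm excitation, 440 nm emission) after a pH 10 NaOH/glycine stop. Reactions held 2 nM enzyme and 80 uM substrate at pH 4.5 for 20 min at room temperature.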
# [14] = biological target: alpha-glucosidase (Oryza sativa, rice) (UniProt Q653V4); experiment: Counterscreen for Glucocerebrosidase Inhibitors: qHTS Assay for Rice alpha-Glucosidase at pH 5.0 (AID 997)
# Method in brief: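 Rice alpha-glucosidase (4 nM final) with 400 uM 4-methylumbelliferyl-alpha-D-glucopyranoside in citrate buffer pH 5.0, 20 min at room temperature, stopped at pH 10; fluorescence 365/440 nm, compounds 0.7 nM–77 uM, AC50 from Hill fits.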
# [15] = biological target: ATP-dependent 6-phosphofructokinase (Trypanosoma brucei brucei) (UniProt O15648); experiment: qHTS Assay to Find Inhibitors of T. brucei phosphofructokinase: hit validation (AID 492961)
# Sequence of ATP-dependent 6-phosphofructokinase (Trypanosoma brucei brucei) (O15648 whole entry, looked up): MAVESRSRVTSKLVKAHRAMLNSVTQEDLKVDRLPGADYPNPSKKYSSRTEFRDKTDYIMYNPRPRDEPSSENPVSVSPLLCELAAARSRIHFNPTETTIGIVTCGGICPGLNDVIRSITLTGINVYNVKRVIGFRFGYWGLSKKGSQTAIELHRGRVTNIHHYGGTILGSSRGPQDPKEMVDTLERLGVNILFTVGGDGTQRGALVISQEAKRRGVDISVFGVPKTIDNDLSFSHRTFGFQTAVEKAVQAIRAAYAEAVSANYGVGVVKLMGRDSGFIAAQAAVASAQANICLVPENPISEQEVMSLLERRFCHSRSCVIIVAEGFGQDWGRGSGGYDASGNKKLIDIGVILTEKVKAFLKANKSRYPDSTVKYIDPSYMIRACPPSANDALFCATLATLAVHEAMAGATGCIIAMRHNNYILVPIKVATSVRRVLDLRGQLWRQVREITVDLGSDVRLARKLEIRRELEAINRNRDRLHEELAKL
# Method in brief: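 Luminescence from ADP-Glo reports ADP generated as T. brucei PFK (1.25 nM) phosphorylates 0.5 mM fructose-6-phosphate using 0.1 mM ATP. Reactions ran 45 min at room temperature, pH 8.0.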
# [16] = biological target: Ubiquitin carboxyl-terminal hydrolase 1 (Homo sapiens) (UniProt O94782); experiment: Inhibitors of USP1/UAF1: Pilot qHTS (AID 504865);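 also: rhodamine fluorescence freed from ubiquitin-rhodamine substrate followed over time; top concentration of the series differs between compounds; nearly all actives have a fitted effect of over 35% in size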
# Sequence of Ubiquitin carboxyl-terminal hydrolase 1 (Homo sapiens) (O94782 whole entry, looked up): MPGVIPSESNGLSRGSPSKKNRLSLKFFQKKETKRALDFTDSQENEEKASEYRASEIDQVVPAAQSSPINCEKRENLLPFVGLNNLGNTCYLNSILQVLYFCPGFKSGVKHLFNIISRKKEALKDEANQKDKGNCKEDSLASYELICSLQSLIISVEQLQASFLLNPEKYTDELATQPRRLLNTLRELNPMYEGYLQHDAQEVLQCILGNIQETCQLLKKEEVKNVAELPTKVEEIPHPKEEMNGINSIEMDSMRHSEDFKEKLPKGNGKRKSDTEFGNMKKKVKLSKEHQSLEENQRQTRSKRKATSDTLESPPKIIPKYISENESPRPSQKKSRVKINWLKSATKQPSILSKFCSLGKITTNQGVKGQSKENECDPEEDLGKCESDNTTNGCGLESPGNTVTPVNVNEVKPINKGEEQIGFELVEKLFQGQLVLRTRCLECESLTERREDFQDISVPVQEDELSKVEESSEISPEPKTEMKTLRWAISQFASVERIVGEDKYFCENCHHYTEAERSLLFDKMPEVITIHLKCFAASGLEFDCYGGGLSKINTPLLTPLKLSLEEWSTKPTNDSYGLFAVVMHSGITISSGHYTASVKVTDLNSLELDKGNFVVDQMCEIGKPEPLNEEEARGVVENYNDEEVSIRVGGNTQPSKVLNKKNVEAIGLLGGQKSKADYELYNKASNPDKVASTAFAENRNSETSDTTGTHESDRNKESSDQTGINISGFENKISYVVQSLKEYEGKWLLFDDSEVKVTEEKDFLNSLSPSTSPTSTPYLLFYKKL
# Method in brief: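 Deubiquitinase activity followed as kinetic rhodamine fluorescence release from 150 nM Ub-Rho. 1 nM USP1/UAF1 with compound, after 15 min room-temperature preincubation, in HEPES pH 7.8 buffer containing TCEP, EDTA, BSA and Tween-20.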
# [17] = biological target: Luciferin 4-monooxygenase (Photinus pyralis) (UniProt P08659); experiment: Biochemical firefly luciferase enzyme assay for NPC (AID 624030);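 also: purified P. pyralis luciferase at 10 nM with luciferin and ATP substrate; nearly all actives have a fitted effect of over 70% in size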
# Method in brief: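 Purified P. pyralis luciferase at 10 nM in 50 mM Tris Acetate (final), luminescence read within 5 minutes of enzyme addition to compounds. Activity normalised to PTC124 versus DMSO; concentration-response curves classed by r2, magnitude and activity.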
# [18] = S16 Schwann cell PMP22 intronic element firefly luciferase assay (AID 624032); also: potency is read from the fitted curve at half-maximal effect; nearly all actives have a fitted effect of over 30% in size
# Method in brief: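 Rat S16 Schwann cells stably carrying firefly luciferase driven by a PMP22 intronic element, in 10% FBS, treated 24 h at 37 C. ONE-Glo luminescence normalized to PTC124 control and DMSO (0%); curves classed by r2, magnitude and activity.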
# [19] = qHTS profiling for inhibitors of Plasmodium falciparum proliferation (AID 504749); also: nearly all actives have a fitted effect of over 60% in size; also: potency is read from the fitted curve at half-maximal effect; details: P. falciparum in erythrocytes, SYBR Green DNA, 72 h; at 28.7 µM (top of the series); parasite line B
# Method in brief: (§1)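 Readout was DNA-dye fluorescence from lysed cultures, ex 485/em 535 nm. Parasitized red cells had grown 72 h with compound; data scaled between 0.29 uM artemisinin and DMSO wells and corrected using vehicle-only plates.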
# [20] = tested on: AS120; experiment: as above; details: P. falciparum in erythrocytes, SYBR Green DNA, 72 h; series mostly up to 28.7 µM
# Method in brief: as §1
# [21] = tested on: ATS95; experiment: as above; details: P. falciparum in erythrocytes, SYBR Green DNA, 72 h; series mostly up to 28.7 µM
# Method in brief: as §1
# [22] = tested on: CP185; experiment: as above; details: P. falciparum in erythrocytes, SYBR Green DNA, 72 h; series mostly up to 28.7 µM
# Method in brief: as §1
# [23] = tested on: CP192; experiment: as above; details: P. falciparum in erythrocytes, SYBR Green DNA, 72 h; series mostly up to 28.7 µM
# Method in brief: as §1
# [24] = tested on: CP201; experiment: as above; details: P. falciparum in erythrocytes, SYBR Green DNA, 72 h; series mostly up to 28.7 µM
# Method in brief: as §1
# [25] = tested on: CP203; experiment: as above; details: P. falciparum in erythrocytes, SYBR Green DNA, 72 h; series mostly up to 28.7 µM
# Method in brief: as §1
# [26] = tested on: CP211; experiment: as above; details: P. falciparum in erythrocytes, SYBR Green DNA, 72 h; series mostly up to 28.7 µM
# Method in brief: as §1
# [27] = tested on: CP238; experiment: as above; details: P. falciparum in erythrocytes, SYBR Green DNA, 72 h; series mostly up to 28.7 µM
# Method in brief: as §1
# [28] = tested on: CP247; experiment: as above; details: P. falciparum in erythrocytes, SYBR Green DNA, 72 h; series mostly up to 28.7 µM
# Method in brief: as §1
structure (smiles),measurement,setting,value
C=C1C(=O)O[C@@H]2[C@@H]1CC/C(C)=C\CC[C@@]1(C)O[C@H]21,Potency,[1],inactive and 12.6 µM (active)
same,"activity change, negative = inhibition",[2],-121% (active)
same,Potency,[3],> 46 µM (inactive) and > 20.6 µM (inactive)
same,Potency,[4],> 46 µM (inactive) and > 20.6 µM (inactive)
same,Potency,[5],inactive
same,Potency,[6],inactive
same,outcome,[7],inactive
same,Potency,[8],inactive
same,Potency,[9],inactive
same,Potency,[10],10 µM (active)
same,Potency,[11],inactive
same,outcome,[12],inactive
same,outcome,[13],inactive
same,outcome,[14],inactive
same,Potency,[15],inactive
same,Potency,[16],inactive
same,Potency,[17],inactive
same,Potency,[18],32.2 µM (active)
same,"activity, negative = inhibition",[19],-27.2% (inactive)
same,Potency,[20],inactive
same,Potency,[21],inactive
same,Potency,[22],inactive
same,Potency,[23],inactive
same,Potency,[24],inactive
same,Potency,[25],inactive
same,Potency,[26],inactive
same,Potency,[27],inactive
same,Potency,[28],5.01 µM (active)
